rCAG binder = molecules binding r(CAG) RNA repeats; AID 651821; inhibition, % at 3 µM; r(CAG) RNA repeat, TO-PRO-1 dye displacement fluorescence; 370,000 tested, 1.3% active;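 active = inhibition above the plate cutoff, the mean of all test compounds on that plate plus 3 SD, cut at about 35% in these data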;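 also: 0% = DMSO alone and 100% = 100 µM mitoxantrone as full dye displacement; higher means more dye released from RNA so lower well fluorescence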
ABCB6 inh 2 = blocks the human ABCB6 transporter; Q9NP58; K562-ABCB6 porphyrin accumulation, flow cytometry, 1 h; hits give low values; fluorescence ratio to DMSO, % at 10 µM; 360,000 tested, 0.19% active; AID 602162;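 active = fluorescence ratio to DMSO below 75%, the collection mean minus 3 SD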;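 also: signal is porphyrin accumulated inside mitochondria; 100% equals median channel fluorescence of DMSO control wells; lower ratio means ABCB6 inhibition with less porphyrin fluorescence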
Target sequence (Q9NP58 whole entry, looked up): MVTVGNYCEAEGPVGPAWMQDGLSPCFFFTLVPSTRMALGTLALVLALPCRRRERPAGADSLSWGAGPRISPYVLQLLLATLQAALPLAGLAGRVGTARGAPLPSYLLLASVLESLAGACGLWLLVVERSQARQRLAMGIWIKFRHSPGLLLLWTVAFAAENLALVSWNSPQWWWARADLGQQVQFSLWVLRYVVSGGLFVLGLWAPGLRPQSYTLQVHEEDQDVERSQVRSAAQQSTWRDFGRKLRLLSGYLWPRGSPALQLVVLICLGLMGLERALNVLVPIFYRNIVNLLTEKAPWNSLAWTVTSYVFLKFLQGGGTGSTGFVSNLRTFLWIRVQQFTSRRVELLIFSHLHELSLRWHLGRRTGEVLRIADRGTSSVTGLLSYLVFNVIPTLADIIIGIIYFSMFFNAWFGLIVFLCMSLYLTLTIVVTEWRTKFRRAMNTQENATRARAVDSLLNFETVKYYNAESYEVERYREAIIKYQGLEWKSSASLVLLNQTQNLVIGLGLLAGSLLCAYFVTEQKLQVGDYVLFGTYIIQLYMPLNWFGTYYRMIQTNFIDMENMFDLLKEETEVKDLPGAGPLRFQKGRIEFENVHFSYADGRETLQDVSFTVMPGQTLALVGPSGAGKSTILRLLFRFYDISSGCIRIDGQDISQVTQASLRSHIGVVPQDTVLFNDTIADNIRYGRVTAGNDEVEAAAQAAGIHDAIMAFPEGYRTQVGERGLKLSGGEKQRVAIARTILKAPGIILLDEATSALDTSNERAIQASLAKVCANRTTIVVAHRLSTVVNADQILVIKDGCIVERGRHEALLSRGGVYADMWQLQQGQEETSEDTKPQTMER
PG9 Ab binder = binds the HIV-1 gp120 antibody PG9; 360,000 tested, 0.43% active; inhibition, % at 6.7 µM; AID 624416; TR-FRET gp120-PG9 antibody binding; in the data active = inhibition above about 8.5%
Exocytosis inh = lytic granule exocytosis inhibition; TALL-104 LAMP-1 surface exposure, flow cytometry; cells stimulated with thapsigargin and PMA; inhibition, % at 10 µM; 360,000 tested, 0.66% active;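 active = inhibition above about 55%, limit read from the data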
rCAG binder conf = r(CAG) RNA repeat binding, confirmation; shares compounds with rCAG binder; TO-PRO-1 dye displacement fluorescence; inhibition, % at 3 µM; 4,300 tested, 70% active; AID 652065;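 active = inhibition above a per-plate cutoff, the mean inhibition of sample wells plus 3 SD, cut at about 35% in these data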;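 also: loss of TO-PRO-1 fluorescence as compound displaces dye from 1x1 AA loop RNA; 0% = DMSO only wells and 100% = 100 µM mitoxantrone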
dCAG dye counter = disrupts DNA CAG TO-PRO-1 complex, flagging rCAG hits; AID 652068; inhibition, % at 3 µM; shares compounds with rCAG binder; 4,300 tested, 94% active; d(CAG) DNA oligo TO-PRO-1 dye displacement, fluorescence;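 active = inhibition above its plate's cutoff, the mean test-well inhibition plus 3 SD, cut at about 4.8% in these data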;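 also: 0% = DNA dye mix with DMSO and 100% = 100 µM mitoxantrone; hits displace the dye from DNA and so lower well fluorescence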
DNA CAG DR = DNA CAG dye complex inhibition, dose response counter-screen; shares compounds with rCAG binder; DNA CAG/GTC duplex TO-PRO-1 dye displacement fluorescence; IC50, µM; 250 tested, 20% active; in the data active = IC50 below about 10 µM
The depositor's hits bear a star; i = inactive; ? = inconclusive; · = no result given. Only some compounds are listed: those with a hit (about 2.5% of all), similar ones and a draw of the others.

SMILES | rCAG binder | ABCB6 inh 2 | PG9 Ab binder | Exocytosis inh | rCAG binder conf | dCAG dye counter | others
Cc1ccc(C(=O)CCC(=O)Nc2ccc(Cl)c(S(=O)(=O)Nc3cccc(Cl)c3)c2)cc1 | 35* | 101 | 0 | 2 | 35* | 12*
Cc1noc(NS(=O)(=O)c2ccc(NC(=O)c3ccc(OC(C)C)cc3)cc2)c1C | 44* | 95 | 0 | 18 | 26 | 4
O=C(/C=C\N1CCOCC1)c1ccc(Br)cc1 | 10 | 101 | -2 | 14 | · | ·
CCN1CCN(c2nc3ccccc3nc2C(C#N)C(=O)OC2CCCCC2)CC1 (stereo unspecified) | -5 | 100 | 0 | 11 | · | ·
COc1ccc2ccccc2c1CN1CCN(c2ncc(Cc3ccccc3)cn2)CC1 | 3 | · | -3 | · | · | ·
Nc1[nH]n2c(=O)cc(-c3ccccc3)nc2c1N=Nc1ccccc1 | 13 | 97 | 1 | 0 | · | ·
COc1cccc([C@@H]2CC=C(C(=O)O)[C@H](c3ccc(C)cc3)N2S(=O)(=O)c2ccc(C)cc2)c1 | 30 | 98 | -1 | -1 | · | ·
Cc1ccc(O)c(Cc2cc(C)cc(Cc3cc(C)ccc3O)c2O)c1 | 40* | 97 | -2 | 0 | 39* | 11*
O=S(=O)(Nc1nc2ccc(S(=O)(=O)N3CCCCC3)cc2s1)c1ccccc1 | 72* | 103 | -2 | 2 | 65* | 28*
C#CCN(C(=O)c1ccc(OC)c(OC2CCN(C(C)C)CC2)c1)C1CCCCC1 | -9 | 96 | 2 | 0 | · | ·
CCOc1ccc(NC(=O)CC2C(=O)N(c3ccc(OC)c(Cl)c3)C(=S)N2C2CC2)cc1 (stereo unspecified) | 5 | 93 | 1 | 5 | · | ·
CCOc1ccc(-n2c(SCC(=O)Nc3ccc(S(=O)(=O)Nc4nccs4)cc3)nnc2-c2ccco2)cc1 | 68* | · | · | · | 69* | 28*
O=C(O)c1cccc(NC(=O)c2ccccc2NC(=O)c2ccccc2F)c1 | 8 | 99 | 1 | -1 | · | ·
CC1(C)CC(C(CC(=O)N2CCCC2)Cc2ccccc2)CCO1 (stereo unspecified) | 42* | 100 | -1 | -2 | 1 | 0
O=C(CSc1nc2ccccc2[nH]1)Nc1nc(-c2cccc(Br)c2)cs1 | 58* | 100 | -1 | -2 | 43* | 21*
O=C(C=Cc1ccccc1)c1cc(Br)ccc1O | 1 | 95 | 1 | -6 | · | ·
O=C(O)C/C(=C\c1cccc(NC(=O)c2ccccc2Cl)c1)c1nc2ccccc2s1 | 54* | 94 | 0 | 1 | 57* | 24*
O=C(N[C@@H](c1ccccc1)[C@@H]1C[C@H]1C(=O)O)OCc1ccccc1 | -2 | 97 | 2 | -3 | · | ·
Cc1ccc(NC(=O)Cn2cc(S(=O)(=O)c3ccccc3)c(=O)c3cc(F)ccc32)cc1 | 6 | 95 | 4 | 9 | · | ·
O=C(O)c1cccc(N2C(=O)c3ccc(Oc4ccc(Cl)cc4)cc3C2=O)c1 | 44* | 97 | 1 | 1 | 42* | 9.9*
CCCCCCC(=O)Nc1ccc(S(=O)(=O)Nc2onc(C)c2C)cc1 | 18 | 98 | -1 | 6 | · | ·
CCOC(=O)CSc1nc(=O)n2cc(C)ccc2n1 | 0 | 105 | 4 | -1 | · | ·
O=C1C=CC(=O)c2c(O)c(N3CCN(CCOCCO)CC3)c(Br)c(O)c21 | 53* | 404 | 3 | 62* | 68* | 36*
O=C(CSc1n[nH]c(-c2ccc(S(=O)(=O)N3CCCCC3)cc2)n1)Nc1nccs1 | 39* | 100 | 0 | -4 | 36* | 9.0*
COc1ccccc1OCC(=O)Nc1cc(S(=O)(=O)N2CCOCC2)ccc1N1CCCCC1 | 4 | 88 | 1 | -6 | · | ·
SMILES | rCAG binder | ABCB6 inh 2 | PG9 Ab binder | Exocytosis inh | rCAG binder conf | dCAG dye counter | others
O=C(CCCN1C(=O)/C(=C/c2cccs2)SC1=S)Nc1cccc(C(=O)O)c1 | 5 | 104 | -1 | 1 | · | ·
Cc1ccccc1CCNC(=O)c1ccc(Cl)c(S(=O)(=O)N2CC(C)OC(C)C2)c1 (stereo unspecified) | 1 | 92 | -1 | -3 | · | ·
COc1cccc(-c2coc3c(C)c4oc(=O)c(CCC(=O)O)c(C)c4cc23)c1 | 58* | 101 | 1 | 24 | 74* | 34* | DNA CAG DR=i
Cc1ccc(CN2CCN(CC(=O)N/N=C/c3ccc(C)o3)CC2)cc1 | -9 | 93 | -1 | -4 | · | ·
Cc1ccc(C)n1NC(=O)c1ccccc1[N+](=O)[O-] | 16 | 102 | -2 | -1 | · | ·
COc1ccccc1CNS(=O)(=O)c1ccc(Cl)s1 | -4 | 101 | -2 | -1 | · | ·
COC(=O)Cc1ccc(OC2(C)CCN(Cc3ccccc3OC(F)F)C2)cc1 (stereo unspecified) | -2 | 96 | 1 | -2 | · | ·
N#C/C(=N\Nc1cccc(Cl)c1)C(=O)c1ccccc1 | 73* | 91 | -2 | 1 | 44* | 11*
NS(=O)(=O)c1ccc(Nc2nc3ccccc3nc2NS(=O)(=O)c2cccc([N+](=O)[O-])c2)cc1 | 94* | 104 | -1 | 0 | 88* | 62*
COc1ccccc1NC(=O)CCC(=O)N/N=C(/C)c1ccc(C)cc1 | -1 | 94 | -2 | 1 | · | ·
Cc1cc(NS(=O)(=O)c2ccc(NC(=O)CSc3nnc(-c4ccc(Cl)cc4)n3Cc3ccco3)cc2)nc(C)n1 | 38* | · | · | · | 41* | 14*
COc1ccc(-c2cc(=O)oc3c(C)c(OCc4nn[nH]n4)ccc23)cc1 | 39* | 94 | -1 | -7 | 23 | 5.7*
CC1(C(=O)NS(=O)(=O)c2ccc(Cl)s2)CCN1C(=O)c1ccc(C2CCCCC2)cc1 (stereo unspecified) | 66* | 95 | -2 | 4 | 74* | 37*
CCc1cccc(OCC(=O)Nc2c[nH]c(=O)[nH]c2=O)c1 | 2 | 103 | 2 | 0 | · | ·
O=[N+]([O-])c1ccc(O)c(/C=N/NC(=S)Nc2ccc(Cl)cc2Cl)c1 | 46* | 98 | 0 | ? | 89* | 64*
O=C(NNC(=O)c1ccco1)c1csc(N2CCOCC2)n1 | 1 | 106 | 1 | 4 | · | ·
CN(C(=O)c1cccc(NC(=O)Cc2ccc(NC(=O)C3CCN(C(=O)CCc4ccccc4)CC3)cc2)c1)C1CCC1 | 7 | 98 | 0 | 0 | · | ·
O=C(O)c1cccc(N2C(=O)/C(=C/c3ccc(SCc4ccc(Cl)cc4)o3)SC2=S)c1 | 67* | 124 | -2 | 5 | 88* | 61*
O=C(N=Nc1c(O)[nH]c2ccccc12)c1ccccc1NS(=O)(=O)c1cccs1 | 65* | 99 | -3 | -6 | 41* | 15*

Screening data deposited in PubChem BioAssay by several laboratories.
